Screening results from PubChem.
HIV RNase H inh-1: blocks HIV-1 RNase H cleavage of RNA/DNA duplex. P04585. RT-RNase H RNA/DNA duplex cleavage, fluorescence. inhibition, % at 10 µM. 65,000 tested, 1.9% active. AID 565; in the data active = inhibition above about 50%
HIV RNase H inh-2: confirmation of HIV-1 reverse transcriptase RNase H inhibitors. inhibition, % at 10 µM. Recombinant RT RNase H, fluorescent RNA/DNA duplex cleavage. shares compounds with HIV RNase H inh-1. 1,000 tested, 39% active. AID 651; in the data active = inhibition above about 48%; inconclusive = no clear call, values can overlap the other calls
The depositor's hits bear a star. This is one part of a sample in which hits are shown more often than they occur.

What do the screens show for `CC(C)=CCCC(C)NC(=O)NC1CCCCC1` (centres undefined)?
HIV RNase H inh-1: -0.6

How did CCCCn1c(N)c(N(CCOC)C(=O)CSc2nc3ccc(C)cc3[nH]2)c(=O)[nH]c1=O do in these assays?
HIV RNase H inh-1: 6.4

Results for O=C1CSC(=Nc2cc(Cl)ccc2Cl)N1 ?
HIV RNase H inh-1: -32.8

How did Cc1ccc(CN2C(=O)/C(=C3\SC(N4CCOCC4)=NC3=O)c3cc(Br)ccc32)cc1 do in these assays?
HIV RNase H inh-1: 22.9

How did CC(C)C(c1nnnn1Cc1ccccc1)N(CCCO)Cc1cc2cc3c(cc2[nH]c1=O)OCO3 (centres undefined) do in these assays?
HIV RNase H inh-1: 89.0*; HIV RNase H inh-2: 11.0

Results for C=CCNC(=O)CCCOc1cc(C)ccc1C ?
HIV RNase H inh-1: -4.2

How did Cc1[nH]c2ccc(-c3nnc(SCC(=O)c4ccc(F)cc4)o3)cc2c1C do in these assays?
HIV RNase H inh-1: 78.5*; HIV RNase H inh-2: inconclusive

How did CCN(CC)S(=O)(=O)c1ccc2oc(SCC3CN=C(c4ccc(OC)cc4)S3)nc2c1 (centres undefined) do in these assays?
HIV RNase H inh-1: 58.6*; HIV RNase H inh-2: 6.2

How did Cc1cc2nc(C3CCN(CC4COc5ccccc5O4)CC3)[nH]c2cc1C (centres undefined) do in these assays?
HIV RNase H inh-1: -3.0

Results for COc1cc(OC)nc(NC(=O)NS(=O)(=O)c2ccc(OC(F)(F)F)cc2)n1 ?
HIV RNase H inh-1: -4.7

Results for COc1ccc(OC)c(C2CC(=O)N3CN(c4ccccc4)CSC3=C2C#N)c1 (centres undefined) ?
HIV RNase H inh-1: 4.0

How did CCN(CC)S(=O)(=O)c1ccc(NC(=O)COc2c(OC)cccc2OC)cc1 do in these assays?
HIV RNase H inh-1: -1.4

How did COCCCNC(=O)c1ccccc1NS(=O)(=O)c1ccc(C)cc1 do in these assays?
HIV RNase H inh-1: -6.7

Results for CCN(C(=O)CSc1nc2cc(C(=O)OC)ccc2c(=O)n1Cc1ccco1)c1cccc(C)c1 ?
HIV RNase H inh-1: 2.0

How did OC(COc1ccc(C2C=CCC2)cc1)CN1CCCCC1 (centres undefined) do in these assays?
HIV RNase H inh-1: -11.2

How did COc1ccc(-n2nnc3c(SCC(=O)N4CCCc5ccccc54)ncnc32)cc1 do in these assays?
HIV RNase H inh-1: 0.0

What do the screens show for `Cc1noc(C)c1S(=O)(=O)NCc1ccc2c(c1)OCO2`?
HIV RNase H inh-1: -9.3

How did COc1ccc2cc3cc(C(=O)Nc4ccc5c(c4)OCO5)oc3nc2c1 do in these assays?
HIV RNase H inh-1: 62.5*; HIV RNase H inh-2: 2.3

Results for COc1ccccc1S(=O)(=O)Cc1ccc(C(=O)NC(C)c2ccc3c(c2)OCCO3)o1 (centres undefined) ?
HIV RNase H inh-1: -4.7

Results for O=C(CSc1ncn(-c2ccccc2)n1)Nc1ccc2c(c1)OCCO2 ?
HIV RNase H inh-1: -11.1

How did O=C(CSc1nnnn1-c1ccccc1)N1CCc2ccccc21 do in these assays?
HIV RNase H inh-1: -5.9

What do the screens show for `O=C(c1noc2c1CCCCC2)N1CCN(C(c2ccccc2)c2ccccc2)CC1`?
HIV RNase H inh-1: 0.6

Results for COc1ccccc1-c1coc2cc(O)cc(O)c2c1=O ?
HIV RNase H inh-1: -1.7

Results for O=C(c1ccc2c3c(cccc13)CC2)N1CCOCC1 ?
HIV RNase H inh-1: 6.4

Results for Cc1ccccc1OCc1nnc2c3cnn(C)c3ncn12 ?
HIV RNase H inh-1: 12.3

What do the screens show for `O=C1CC(c2nc3ccccc3[nH]2)CN1c1ccccc1F` (centres undefined)?
HIV RNase H inh-1: 63.2*; HIV RNase H inh-2: 21.2

How did Cc1ccc(S(=O)(=O)Cn2nnnc2CN(Cc2ccco2)CC2CCCO2)cc1 (centres undefined) do in these assays?
HIV RNase H inh-1: -0.1

Results for Cc1cc(NC(=O)c2cc3n(n2)C(C(F)(F)F)CC(c2ccco2)N3)n(-c2ccccc2)n1 (centres undefined) ?
HIV RNase H inh-1: 62.0*; HIV RNase H inh-2: 44.2

How did O=C(NCc1ccc2c(c1)OCO2)C1CCCN(S(=O)(=O)c2cccnc2)C1 (centres undefined) do in these assays?
HIV RNase H inh-1: -2.0

How did CCOC(=O)c1oc2ccc(S(=O)(=O)Nc3ccc4c(c3)n(C)c(=O)n4C)cc2c1C do in these assays?
HIV RNase H inh-1: -5.3

What do the screens show for `O=C(NCc1ccco1)c1cccnc1-c1nc2ccccc2s1`?
HIV RNase H inh-1: 85.4*; HIV RNase H inh-2: 63.0*

What do the screens show for `CC(C)(C)c1nnc2sc(SCC(=O)c3ccccc3)nn2c1=O`?
HIV RNase H inh-1: -2.6

Results for CCOC(=O)CNc1nc(C#N)nc(N2CCOCC2)n1 ?
HIV RNase H inh-1: 1.6

How did CCN(CC)C1=CC(=O)OC12CCCCC2 do in these assays?
HIV RNase H inh-1: 54.7*; HIV RNase H inh-2: 65.0*

How did CC(C)c1ncc(C(O)c2cccc3ccccc23)n1C (centres undefined) do in these assays?
HIV RNase H inh-1: -2.3

Results for CC1(C)Cc2[nH]c(=S)c(C#N)cc2CO1 ?
HIV RNase H inh-1: 69.6*; HIV RNase H inh-2: 65.1*

What do the screens show for `COc1cccc(NC(=O)CSc2nnc(-c3cccs3)n2C)c1`?
HIV RNase H inh-1: 2.6

What do the screens show for `CC1(C)Cc2c(sc(NC(=O)c3ccc(Br)o3)c2C#N)CO1`?
HIV RNase H inh-1: -2.7

What do the screens show for `N#CC1=C(N)Oc2c(oc(CO)cc2=O)C1c1cccs1` (centres undefined)?
HIV RNase H inh-1: 4.2

Results for CCOC(=O)c1ccc(NC(=O)CCC(=O)OC)cc1 ?
HIV RNase H inh-1: 24.3

What do the screens show for `Cc1cc(Oc2ccccc2)nc2ccc(O)cc12`?
HIV RNase H inh-1: -23.4

Results for COc1ccc(C(=O)Nc2ccccc2C(=O)NCc2ccco2)cc1OC ?
HIV RNase H inh-1: -1.1

How did Oc1ccccc1C(=S)N1CCCCCC1 do in these assays?
HIV RNase H inh-1: 37.7

How did O=C(Nc1ccc(N2CCCCC2)c(C(=O)O)c1)c1ccco1 do in these assays?
HIV RNase H inh-1: -14.9

What do the screens show for `CCCOc1ccc2oc(=O)c3c(c2c1)CCCN3C(=O)CN(C)Cc1ccccc1`?
HIV RNase H inh-1: -4.1

How did Cc1cc(C)n2c(=S)[nH]nc2n1 do in these assays?
HIV RNase H inh-1: 74.4*; HIV RNase H inh-2: 66.8*

Results for CCOc1ccc(S(=O)(=O)Nc2cc(Sc3ncn[nH]3)c3oc(=O)sc3c2)cc1 ?
HIV RNase H inh-1: 87.5*; HIV RNase H inh-2: 37.6*

Results for CCOC(=O)c1c(C)[nH]c(C)c1C(=O)CSc1nnc(-c2ccco2)n1Cc1ccccc1 ?
HIV RNase H inh-1: -8.6

Results for O=C(CCn1c(=O)sc2ccccc21)NCc1ccc2c(c1)OCO2 ?
HIV RNase H inh-1: -15.2

What do the screens show for `O=C(CSc1nnc(-c2ccc(F)cc2)o1)c1ccc2c(c1)OCCO2`?
HIV RNase H inh-1: 58.8*; HIV RNase H inh-2: inconclusive

Results for CC1Cc2ccccc2N1C(=O)CSc1nc2c(c(=O)n(C)c(=O)n2C)n1Cc1ccccc1 (centres undefined) ?
HIV RNase H inh-1: -9.2

What do the screens show for `O=C(Nc1ccccc1C(=O)N1CCCCC1)C1CCCCC1`?
HIV RNase H inh-1: -5.5

What do the screens show for `COc1cc(C2CC(=O)c3c([nH]c(C(=O)OCCOC(C)C)c3C)C2)cc(OC)c1OC` (centres undefined)?
HIV RNase H inh-1: -29.1

What do the screens show for `Cc1ccccc1NC(=O)CSc1nc(N)c(C#N)c(-c2cccs2)c1C#N`?
HIV RNase H inh-1: 40.1

What do the screens show for `CCOc1ccc(N2C(=O)c3cccnc3C2Nc2ccc(Cl)cc2)cc1` (centres undefined)?
HIV RNase H inh-1: 20.0

How did CC(C)(C)NC(=O)CSc1nnc(C2CC2)n1Cc1ccccc1 do in these assays?
HIV RNase H inh-1: -9.7
